# A selection: hits, their analogues and other compounds. The true share with any hit is near 3.6%.
# TRHR PAM – qHTS for Small Molecule Agonists and Allosteric Enhancers of Human TRH Receptor: Primary Screen for Enhancers | TRHR cells, fluo-8 calcium fluorescence, EC20 TRH enhancement | Thyrotropin-releasing hormone receptor (Homo sapiens), P34981 | 0.66% of 360,000 active | enhancement, % at 2 µM; in the data active = enhancement above about 30%; note: 0% is about no effect
#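 Enhancer read-out: after compound pinning and an initial kinetic agonist-mode read, an EC20 of TRH (10 nM final) was injected and fluo-8 calcium signal (Ex 480/Em 530) followed at 1 s/cycle for 100 cycles in TRHR-expressing cells.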
# D1 ag – Allosteric Agonists of the Human D1 Dopamine Receptor: qHTS; HEK293 T-REx D1 cells, calcium flux, agonist mode; activation, % at 2 µM; D(1A) dopamine receptor (Homo sapiens), P21728; 1% of 360,000 active; note: 0% is about no effect
# Target sequence (P21728 whole entry, looked up): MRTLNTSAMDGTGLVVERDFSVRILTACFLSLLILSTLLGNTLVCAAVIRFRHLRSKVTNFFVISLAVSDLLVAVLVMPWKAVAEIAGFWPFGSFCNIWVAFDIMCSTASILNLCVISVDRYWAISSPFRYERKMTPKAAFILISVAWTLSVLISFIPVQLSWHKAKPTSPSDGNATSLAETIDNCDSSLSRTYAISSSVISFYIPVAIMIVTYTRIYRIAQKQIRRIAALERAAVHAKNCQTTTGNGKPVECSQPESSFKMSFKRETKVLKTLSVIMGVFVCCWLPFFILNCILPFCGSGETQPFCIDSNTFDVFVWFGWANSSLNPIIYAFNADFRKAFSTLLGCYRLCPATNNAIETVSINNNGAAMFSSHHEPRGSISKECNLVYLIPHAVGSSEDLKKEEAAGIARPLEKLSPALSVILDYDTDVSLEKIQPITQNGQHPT
#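 Tetracycline-induced HEK293 TREx D1 cells, force-coupled to calcium signalling, were dye-loaded with a no-wash calcium kit. Compound was pin-added after a 10 s baseline. Fluorescence was read kinetically at 1 cycle/s for 180 s, with calcium rises flagged as agonism.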
# TRHR agonist – qHTS for Small Molecule Agonists and Allosteric Enhancers of Human TRH Receptor: Primary Screen for Agonists | Thyrotropin-releasing hormone receptor (Homo sapiens), P34981 | TRHR cells, calcium flux fluo-8, FDSS agonist mode | activation, % at 2 µM | 0.18% of 360,000 active; note: 0% is about no effect
#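 TRHR-expressing cells, plated overnight in medium with 10% serum, were loaded with fluo-8 calcium dye at room temperature. After a 10 s baseline, library compound was pin-added and calcium release was recorded kinetically (ex 480/em 530) as agonist response.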
# D1 PAM – Potentiators of Human D1 Dopamine Receptor: qHTS | D(1A) dopamine receptor (Homo sapiens), P21728 | HEK293 TREx D1 cells, calcium flux, dopamine EC20 potentiation | potentiation, % at 10 µM | 0.036% of 360,000 active; in the data active = potentiation above about 30%; note: 0% is about no effect
# D1 antag – Antagonist of Human D 1 Dopamine Receptor: qHTS. HEK293 TREx D1 cells, calcium flux, dopamine EC80; stronger effect = lower value. activity change, negative = inhibition, % at 10 µM. 3.2% of 360,000 active; in the data active = activity change below about -30%; note: % is set by controls: 0 for no effect and ±100 for the full control effect
#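 Inducible Hek293 Trex D1 cells (tetracycline, overnight, 30 C). Calcium dye 30–90 min RT. Antagonist mode: EC80 dopamine added after 180 s compound read.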
# LDHA inh – qHTS assay for inhibitors of human lactate dehydrogenase. purified LDHA, NADH/diaphorase-resazurin fluorescence; stronger effect = lower value. activity change, % (values are at about 110 or 230 µM). 0.15% of 480,000 active. AID 1347041, 2019; in the data active = activity change below about -30%;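 note: plate controls were DMSO wells for no effect and wells without enzyme for full effect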
#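 Enzyme activity of human lactate dehydrogenase 5 (2 nM; 0.06 mM NADH, 0.2 mM pyruvate, 5 min, RT) is measured via a resazurin/diaphorase fluorescence readout of residual NADH.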
# Starred values were filed as active, the others as inactive; . = no result shown. Cut-off read from the data, not from the text of the source, unless noted: active = activation above about 30%; inactive = the rest.
SMILES,TRHR PAM,D1 ag,TRHR agonist,D1 PAM,D1 antag,LDHA inh
C[N+]12CCC(CC1)C(C(O)(c1ccccc1)c1cccs1)C2 (stereo unspecified),-2,2,1,-4,1,-36*
Fc1ccc2c(c1)nnn2C1CCN(Cc2nnnn2CCc2ccccc2)CC1,-6,1,-1,-7,-9,-1
COc1ccc(CNCCc2c(C)[nH]c3ccc(OC)cc23)c(F)c1,.,.,.,.,.,-1
COc1ccc2c(c1OC)CN1CCc3cc4c(cc3[C@H]1C2)OCO4,11,1,0,-13,-80*,1
COc1ccccc1NC(=O)c1cn(Cc2ccccc2)c2ccccc12,.,.,.,.,.,3
COc1ccc2c(c1O)-c1c(OC)c(OC)cc3c1[C@H](C2)N(C)CC3,2,0,0,-6,-63*,2
O=C(c1ccc(N2CC3CC(C2)c2cccc(=O)n2C3)c([N+](=O)[O-])c1)N1CCCCC1 (stereo unspecified),-1,1,-1,0,-53*,-6
Cc1ccc(C)c(C2(O)CC(C)N(C)CC2C)c1 (stereo unspecified),1,1,1,-5,-46*,-6
O=C(O)CSC(c1ccccc1)c1ccc(Cl)cc1 (stereo unspecified),.,.,.,.,.,1
Cc1[nH]c2ccccc2c1CCNCc1ccco1,2,11,1,-3,-41*,-3
COc1ccc(OC)c(-n2c(O)c(/C=C3\C=Nc4ccccc43)c(=O)[nH]c2=O)c1,5,2,1,1,8,10
Cc1c(CC(=O)N2C[C@H]3C[C@@H](C2)c2cccc(=O)n2C3)c(=O)oc2cc(O)c(Cl)cc12,12,2,0,0,-47*,-2
CC[C@@H](CO)NC(=O)[C@@H]1C=C2c3cccc4[nH]cc(c34)C[C@H]2N(C)C1,.,.,.,.,.,1
CCOc1ccc(N2C(=O)/C(=C/c3ccc(C)o3)C(=O)NC2=S)cc1,-6,4,0,-5,4,15
CCN(CC)C(=O)N[C@H]1C[C@@H]2c3cccc4[nH]cc(c34)C[C@H]2N(C)C1,-5,2,2,-6,-89*,-14
CN1/C(=C\C=C2C(=O)NC(=O)NC2=O)C(C)(C)c2ccccc21,0,107*,101*,-1,1,1
CC(C)CNc1c2c(nc3ccccc13)CCC2,6,9,1,-4,-12,-10
Cc1c(CC(=O)N2CCN(CCc3ccccn3)CC2)c(=O)oc2cc(O)ccc12,.,.,.,.,.,2
COc1ccccc1Sc1ccccc1CC(C)N (stereo unspecified),8,60*,-1,-1,-25,-1
Fc1ccc2c(c1)nnn2C1CCN(Cc2ccccc2)CC1,0,1,-1,-20,-33*,4
Cc1cc(O)c2c3c(c(=O)oc2c1)CCC(C)C3 (stereo unspecified),-12,37*,0,-5,-35*,-12
CCn1cc(C(=O)Cn2cnc3ccccc32)c2ccccc21,.,.,.,.,.,-1
CN(C)CCNC(=O)c1cccn(Cc2cccc(C(F)(F)F)c2)c1=O,-6,6,0,-3,5,-6
CC(C)Cc1nnc(NC(=O)CCC(=O)N2CCN(CCOC(c3ccccc3)c3ccccc3)CC2)s1,0,6,0,-4,-32*,-1
CCN1C(=O)NC(=O)/C(=C\c2cn(CC(=O)N3CCCCC3C)c3ccccc23)C1=O (stereo unspecified),-19,11,3,-1,-30*,0
SMILES,TRHR PAM,D1 ag,TRHR agonist,D1 PAM,D1 antag,LDHA inh
COc1cc(C2c3cc4c(cc3CC3COC(=O)C32)OCO4)cc(OC)c1OC (stereo unspecified),.,.,.,.,.,-4
CCC(=O)Nc1ccc(N2CCN(CC)CC2)c(Cl)c1,-3,2,0,-10,4,1
Cn1cc(C(=O)OCC(=O)Nc2c(F)cccc2F)c2ccccc21,.,.,.,.,.,-1
O=C(CCn1ccc2cc(S(=O)(=O)N3CCCCCC3)ccc21)N1CCC2(CC1)OCCO2,.,.,.,.,.,7
C=CCOc1ccc(/C=C(\C)[N+](=O)[O-])cc1OC,.,.,.,.,.,0
CN(C)C(=S)SCC#N,.,.,.,.,.,3
[Hg+][c]1ccccc1,.,.,.,.,.,-62*
CC1=C(C(=O)OCc2ccccc2)C2(C(=O)Nc3ccccc32)C(C(=O)OC(C)(C)C)=C(N)O1 (stereo unspecified),.,.,.,.,.,7
CCC(=O)OC1CCC2C3CCC4CC(=O)CCC4(C)C3CCC12C (stereo unspecified),.,.,.,.,.,4
COc1ccccc1CNCCc1ccccc1,.,.,.,.,.,-6
COc1ccc2c(C)c(CC(=O)N3CCN(CCc4ccccn4)CC3)c(=O)oc2c1,.,.,.,.,.,-4
CC(c1ccc(F)cc1)n1cc(C(=O)NCc2ccc3c(c2)OCO3)nn1 (stereo unspecified),3,31*,2,1,-1,-7
COc1ccc(OC)c(NP(=O)(Oc2ccccc2)Oc2ccccc2)c1,30*,1,0,3,12,2
CCOC(=O)C1=C(C)OC(N)=C(C(=O)OC(C)C)C12C(=O)Nc1ccc(Br)cc12 (stereo unspecified),.,.,.,.,.,-4
COc1cc2c(cc1OC)C(C1c3cc4c(cc3CCN1C)OCO4)OC2=O (stereo unspecified),-7,1,1,-3,6,-8
CSc1ccc(CN2CCN(Cc3ccccc3Cl)CC2)cc1,1,5,1,2,3,-31*
O=C1NC(=O)C(=Cc2cc(Cl)ccc2OCc2ccc(C(=O)O)cc2)C(=O)N1,-3,2,0,-4,9,-90*
CC1CCC(C(C)C)C(OC(=O)Cn2c(COc3ccccc3)[n+](C)c3ccccc32)C1 (stereo unspecified),8,41*,0,-6,22,-1
CC(Cc1ccccc1Sc1ccccc1)N(C)C (stereo unspecified),4,26,1,-6,-68*,-7
Cc1ccccc1OCC(=O)N1CCN(Cc2cc(=O)n3nc(-c4ccccc4C)sc3n2)CC1,.,.,.,.,.,16
Cc1nn(-c2ncnc3nc[nH]c23)c2c1C(c1ccc(Cl)cc1Cl)SCC(=O)N2 (stereo unspecified),.,.,.,.,.,-13
COc1ccc2[nH]c(C)c(CCNCc3cn(C)c4ccccc34)c2c1,-6,41*,3,-11,-55*,-8
CCC(CO)NC(=O)C1C=C2c3cccc4[nH]cc(c34)CC2N(C)C1 (stereo unspecified),-3,25,0,-14,-86*,-3
Cc1ccc2c(c1)C1CN(C)CCC1N2C(=O)CCCN1C(=O)c2cccc3cccc(c23)C1=O (stereo unspecified),6,1,0,-16,-49*,3
Cc1n[nH]c(C)c1[Se]c1c(C)n[nH]c1C,.,.,.,.,.,-12
NC[C@@H]1CCCN2CCCC[C@H]12,.,.,.,.,.,-2
c1ccc(CNc2c3c(nc4ccccc24)CCC3)cc1,8,22,0,-20,-50*,-4
